In PubChem BioAssay AID485318 (Broad Institute, 2010):
Hit rate of the full screen: of about 1,400 compounds, fewer than 10 were called active.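 Rule for the calls: active = fluorescence-lowering compounds whose fitted half-maximal concentration is at or below ten times the highest valid dose tested; inconclusive = flat curve at 30 to 70% inhibition, or poor fit; inactive = the rest.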 Only a sample is shown.

What follows are molecules tested against Histone deacetylase 3 (Homo sapiens) (UniProt O15379) (assay: HDAC3 deacetylase inhibitors, dose response, counter-screen for JMJD2C/GASC1 demethylase inhibitor project, biochemical, fluorescence, cherry-picked samples (AID 485318;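 note: enzyme preincubated with compound before substrate and trypsin were added; 0% = neutral control wells and -100% = SAHA positive control wells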)). Details: recombinant HDAC3, fluorogenic peptide/trypsin coupled; series mostly up to 12 µM; activity change, negative = inhibition: at the top concentration.
Sequence of Histone deacetylase 3 (Homo sapiens) (O15379 whole entry, looked up): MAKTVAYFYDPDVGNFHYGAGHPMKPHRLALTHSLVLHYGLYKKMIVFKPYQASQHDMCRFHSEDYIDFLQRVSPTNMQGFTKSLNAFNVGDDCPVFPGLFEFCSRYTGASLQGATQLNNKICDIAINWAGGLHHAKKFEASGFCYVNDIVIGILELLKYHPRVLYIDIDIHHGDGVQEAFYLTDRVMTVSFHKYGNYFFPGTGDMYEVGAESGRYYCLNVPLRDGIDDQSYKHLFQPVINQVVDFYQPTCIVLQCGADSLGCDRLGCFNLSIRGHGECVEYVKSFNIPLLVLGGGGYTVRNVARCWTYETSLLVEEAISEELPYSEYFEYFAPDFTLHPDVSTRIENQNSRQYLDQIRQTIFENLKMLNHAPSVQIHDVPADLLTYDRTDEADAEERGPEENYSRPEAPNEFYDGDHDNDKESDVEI

| Structure (SMILES) | activity change, negative = inhibition |
| --- | --- |
| C[C@H]1CN(CCc2ccccc2)C(=O)[C@@H]1CC(=O)NCc1ccccc1 | -0.42% (inactive) |
| COc1ccc(NC(=S)NNC(=O)c2ccc(S(=O)(=O)N3CCOCC3)cc2)cc1 | 0.24% (inactive) |
| CN(c1ccc(OCC(=O)N2CCCCC2)cc1)S(=O)(=O)c1cccs1 | -0.149% (inactive) |
| Nc1c(Cl)ncnc1NCc1cccnc1 | 0.296% (inactive) |
| CCC(C)C(NC(=O)OC(C)(C)C)C(=O)NC(C(=O)N1CCCC1C(N)=O)C(C)CC (configuration not stated) | 0.796% (inactive) |
| COc1cc(OC)cc(C(=O)Nc2ccc(-n3cnnn3)c(C)c2)c1 | -0.279% (inactive) |
| N#CCCn1c(SCC(=O)N2CCN(S(=O)(=O)c3ccccc3)CC2)nc2ccccc21 | 0.508% (inactive) |
| CCOC(=O)Nc1cc(C)c(Cl)cc1OC | 1.18% (inactive) |
| Cc1onc(-c2ccccc2)c1C(=O)Nc1c(C)n(C)n(-c2ccccc2)c1=O | 0.51% (inactive) |
| CS(=O)(=O)N(CC(=O)Nc1ccccc1C(=O)NCCc1ccccc1)c1ccc2c(c1)OCCO2 | 0.133% (inactive) |
| CCOC(=O)c1[nH]c(C)c(/C(O)=C2\C(=O)C(=O)N(CCCN(CC)CC)C2c2cccnc2)c1C (configuration not stated) | 0.131% (inactive) |
| COc1ccc(CCNC(=O)N2c3ccccc3Sc3ccccc32)cc1 | 1.25% (inactive) |
| CCC(=O)Nc1ccc(NC(=O)CSc2nnnn2C(C)C)cc1 | 0.553% (inactive) |
| C[C@@H]1CCCCCCCCC(=O)OCCN(C(=O)OC(C)(C)C)[C@H](C)CCCCCCCCC(=O)OCCN(C(=O)OC(C)(C)C)[C@H](C)CCCCCCCCC(=O)OCCN1C(=O)OC(C)(C)C | 0.233% (inactive) |
| Cc1ccc(S(=O)(=O)Nc2ccc3c(c2)CC(=O)N([C@H](C)CO)C[C@@H](C)[C@H](CN(C)S(=O)(=O)c2ccccc2)O3)cc1 | 1.04% (inactive) |
| CCOc1ccc(CN(C)CC(=O)Nc2cc(C)c(C)cc2[N+](=O)[O-])cc1 | -0.108% (inactive) |
| COc1ccccc1OCCOCCn1cnc2ccccc2c1=O | -0.761% (inactive) |
| O=[N+]([O-])c1cc(/C=N/Nc2nc3ccccc3[nH]2)c(O)cc1O | 0.0861% (inactive) |
| CC(=O)C[C@@H](O)CC(=O)[C@H]1OC(=O)[C@H](C)CCCCc2ccccc21 | -0.548% (inactive) |
| CC[C@]12c3[nH]c4ccccc4c3CCN1C(=O)C(CC(=O)NCCCOC)C[C@@H]2C(=O)N1CCN(C(=O)c2ccco2)CC1 (some centres not stated) | 0.706% (inactive) |
| CCOCCc1nnc(NC(=O)c2ccc(OC)c(OC)c2)s1 | -1.23% (inactive) |

| Structure (SMILES) | activity change, negative = inhibition |
| --- | --- |
| O=C1CCCc2c1nc(-c1ccccc1)n2O | 0.0393% (inactive) |
| COC(=O)[C@]1(Cc2ccccc2)N[C@H](CN(C)S(=O)(=O)c2ccc(F)cc2)[C@@H]2C(=O)N(Cc3ccccc3)C(=O)[C@@H]21 | 0.164% (inactive) |
| COc1ccc(C2CC(c3cccs3)=NN2S(=O)(=O)c2ccc(C)cc2)cc1 (configuration not stated) | 0.501% (inactive) |
| COc1ccc(/C=C/C(=O)NC(=S)NNC(=O)Cc2cccs2)cc1OC | -0.579% (inactive) |
| Cc1ccc(N2CC(C(=O)Nc3ccc(N(C)C)cc3)CC2=O)cc1C (configuration not stated) | 0.359% (inactive) |
| COc1ccc(NN=Nc2nc3c([nH]2)c(=O)n(C)c(=O)n3C)cc1 | 0.508% (inactive) |
| O=C(Cc1sc(-c2ccccc2)nc1-c1ccccc1)Nc1ccccc1 | -0.152% (inactive) |
| CCc1ccc(NC(=O)CSc2nnc(CNC(=O)c3c(F)cccc3Cl)o2)cc1 | 0.0315% (inactive) |
| O=C1CC2(CCN(C(=O)c3ccccc3Cl)CC2)Oc2ccccc21 | 0.607% (inactive) |
| C[C@H]1CN([C@@H](C)CO)C(=O)Cc2cc(NS(=O)(=O)c3cccs3)ccc2O[C@H]1CN(C)S(=O)(=O)c1cn(C)cn1 | -0.706% (inactive) |
| CC(=O)Nc1ccc2c(c1)C(C)(C)C(C)N2C (configuration not stated) | -1.19% (inactive) |
| O=C(O)c1ccnc(C(=O)O)c1 | -0.152% (inactive) |
| COc1ccc(NC(=O)Nc2cccc3c2O[C@H](CN(C)C(=O)NC(C)C)[C@@H](C)CN([C@H](C)CO)C3=O)cc1 | -0.142% (inactive) |
| COc1ccc(NC(=S)NCCCn2ccnc2)cc1 | -0.13% (inactive) |
| CCOc1ccc(N=Cc2c(O)n(-c3cccc(C)n3)c(=O)c3ccccc23)cc1 | 0.766% (inactive) |
| Cc1cccc(C)c1N1C(=O)c2cccc([N+](=O)[O-])c2C1=O | -0.27% (inactive) |
| CCOC(=O)C1CCN(S(=O)(=O)c2cccc(-c3cn4cc(Cl)ccc4n3)c2)CC1 | 0.424% (inactive) |
| CC(=O)c1c(C(C)=O)c(C)n(NC(=O)c2ccncc2)c1C | 0.563% (inactive) |
| CN1CCN(c2nc3ccccn3c(=O)c2/C=C(\C#N)S(=O)(=O)c2ccc(Cl)cc2)CC1 | 1.17% (inactive) |
| O=C1CC(N2CCC(O)(c3ccc(Cl)cc3)CC2)C(=O)N1Cc1ccc(N2CCCC2=O)cc1 (configuration not stated) | 0.431% (inactive) |
| CS(=O)(=O)c1ccccc1-c1nnc(NC(=O)c2ccc3ncsc3c2)o1 | -1.47% (inactive) |

| Structure (SMILES) | activity change, negative = inhibition |
| --- | --- |
| CN(C(=O)c1ccc(NC(=O)Cc2ccc(NC(=O)C3CCN(C(=O)C4CCC4)CC3)cc2)cc1)C1CC1 | 0.986% (inactive) |
| CCS(=O)(=O)N1CCN(c2ccc([N+](=O)[O-])c(N3CCOCC3)c2)CC1 | -0.0167% (inactive) |
| O=C(CCN1C(=O)/C(=C/c2ccc(F)cc2)SC1=S)N[C@@H](CO)Cc1ccccc1 | -0.0269% (inactive) |
| c1ccc(-c2ccccc2OCCN2CCCC2)cc1 | -0.955% (inactive) |
| CSc1nc(N)nc2c1ncn2CC(=O)N[C@H](CO)Cc1c[nH]c2ccccc12 | -0.258% (inactive) |
| CCc1nn2c(N3CCOCC3)cc(C)nc2c1-c1ccc(F)cc1 | 0.143% (inactive) |
| CSc1nc(N)nc2c1ncn2CC(=O)NCCNc1ccc([N+](=O)[O-])cn1 | -0.105% (inactive) |
| CC1=C(C(=O)OC(C)C)C(c2ccccc2)NC(=S)N1C (configuration not stated) | -0.136% (inactive) |
| COc1ccccc1N1CCN(c2nc3c(C)cccn3c(=O)c2C=O)CC1 | 0.107% (inactive) |
| O=c1c2ccccc2nc2c3ccccc3c(NCc3ccco3)nn12 | 0.625% (inactive) |
| O=C(NCC(c1ccco1)N1CCN(c2ccc(F)cc2)CC1)OCc1ccccc1 (configuration not stated) | 0.174% (inactive) |
| CC(C)(C)NC(=O)CSc1nc2cccnc2n1C1CCCCC1 | 0.349% (inactive) |
| C/C(=N\Nc1nc(C(=O)O)cs1)c1ccccc1 | -0.586% (inactive) |
| CN1CCN(Cc2c(C#N)c3ccccc3n2C)CC1 | -0.48% (inactive) |
| CN(C)CCCNC1=CC(=O)OC12CCCCC2 | -0.144% (inactive) |
| Nn1cc(-c2ccccc2)nc1SCC(=O)N1CCN(S(=O)(=O)c2ccc3ccccc3c2)CC1 | -0.203% (inactive) |
| CCN(CC)C(=O)C1c2ccccc2Oc2ccccc21 | -0.357% (inactive) |
| CCCn1nnnc1SCC(=O)NCc1ccc2c(c1)OCO2 | 0.24% (inactive) |
| Cc1noc(C)c1COc1ccc(C(=O)OC(C)C(=O)Nc2ccc(N3CCOCC3)cc2)cc1 (configuration not stated) | 0.0949% (inactive) |
| CCNC(=O)c1ccc2c(c1)S(=O)(=O)c1ccccc1C2=O | 0.35% (inactive) |
